Assay results published in PubChem BioAssay (Tox21).
Activity calls are given as the source filed them. Calls come from the whole dose curve; as a rule, active = well fitted curve in the direction sought with a large enough effect in the repeat runs; inconclusive = weak or mixed curves; inactive = flat fitted curve, though single readings scatter.

Experiment: qHTS assay to test for compound auto fluorescence at 590 nm (red) in HepG2 cells (AID 720674)
Conditions: HepG2 autofluorescence, red 540/590 nm, 1 h; series mostly up to 91.3 µM; fluorescence, relative to Rose Bengal: at the top concentration
From the text: U.S. Tox21 Program National Center for Advancing Translational Sciences [NCATS] NIH Chemical Genomics Center [NCGC] U.S. Environmental Protection Agency [EPA] National Institutes of Environmental Health Sciences [NIEHS] National Toxicology Program [NTP] U.S. Food and Drug Administration [FDA] Tox21 Assay Overview: Compound auto fluorescence often interferes with screening of the compound library against various biological targets and signaling pathways. Some of these compounds may have fluorophoric properties. Such properties may interfere with the assay outputs resulting in false positives and/or negatives. To decrease such complications and ensure the compound activities are relevant in terms of biological response, the Tox21 10K compound library was screened for auto fluorescence. From the fluorophores used as reporter signals in our screening assays, the auto fluorescence equivalencies of compounds against three fluorophores have been evaluated: Triamterene, Fluorescein and Rose Bengal sodium for blue, green and red fluorescence, respectively. The fluorescence intensities were measured using Excitation/Emission wavelengths at 405/460nm, 485/535nm and 540/590nm for blue, green and red labels, respectively. This assay includes the red fluorescence data.
Tox21 Assay Protocol Summary: 2,000 HepG2 cells in 5 uL of culture medium (MEM containing 10% FBS) per well were dispensed into black wall/clear bottom 1536-well plates using a Multidrop Combi Dispenser (ThermoFisher Scientific, Waltham, MA). The assay plates were incubated overnight at 37 C to allow cell attachment to the well bottom, followed by the transfer of 23 nL compound or DMSO vehicle by a pintool work station (Kalypsys , San Diego, CA). After the assay plates were incubated for 1 hr at 37 C and 5% CO2, fluorescence intensities in the assay plates were measured by an Envision (PerkinElmer, Shelton, CT) plate reader using three labels for measuring blue, green and red fluorescence at […] 460, 535 and 590 nm respectively.
% is set by controls: 0 for no effect and ±100 for the full control effect.

SMILES	fluorescence, relative to Rose Bengal	outcome
N#C[C@@H]1C[C@@H]2C[C@@H]2N1C(=O)[C@@H](N)C12CC3CC(CC(O)(C3)C1)C2	0.29% [at 46 µM] (inactive)	–
CCCOC(=O)c1ccc(C(=O)OCCC)nc1	0.0858% (inactive)	–
C[C@@H]1C[C@H]2[C@@H]3CCC4=CC(=O)C=C[C@]4(C)[C@@]3(F)[C@@H](O)C[C@]2(C)[C@H]1C(=O)CO	-0.227% [at 46 µM] (inactive)	–
CO[C@@]12[C@H](COC(N)=O)C3=C(C(=O)C(C)=C(N)C3=O)N1C[C@@H]1N[C@@H]12	0.11% [at 46 µM] (inactive)	–
C=CC(=O)NCOCC(C)C	-0.259% (inactive)	–
O=C(CS)OCCOC(=O)CS	0.0169% (inactive)	–
CSc1ccc(Oc2ccc(S(N)(=O)=O)cc2CN(C)C)cc1C	0.268% (inactive)	–
COC(=O)CC(=O)C(C)(C)C	-0.334% (inactive)	–
CCCOC(=O)c1ccc(N)cc1	0.369% [at 46 µM] (inactive)	–
COc1cc2c(N3CCN(C(=O)Nc4ccc(OC(C)C)cc4)CC3)ncnc2cc1OCCCN1CCCCC1	-0.888% [at 46 µM] (inactive)	–
CCC(C)(C)C1CCC(O)CC1 (stereo not given)	-0.129% (inactive)	–
CCC(=O)Oc1ccc(/C(CC)=C(\CC)c2ccc(OC(=O)CC)cc2)cc1	0.055% (inactive)	–
Cc1ccc(S(=O)(=O)NC2CCCCC2)cc1	0.041% (inactive)	–
CC[C@@H]([C@H](C)O)n1ncn(-c2ccc(N3CCN(c4ccc(OC[C@@H]5CO[C@@](Cn6cncn6)(c6ccc(F)cc6F)C5)cc4)CC3)cc2)c1=O	-0.0872% [at 46 µM] (inactive)	–
O=C(O)Cc1ccc(-c2ccccc2)cc1	0.37% [at 18.6 µM] (inactive)	–
COCc1c(C(C)C)nc(C(C)C)c(/C=C/[C@@H](O)C[C@@H](O)CC(=O)O)c1-c1ccc(F)cc1	0.0675% [at 46 µM] (inactive)	–
COc1cc2[nH]c(=O)[nH]c(=O)c2cc1OC	0.0405% [at 18.6 µM] (inactive)	–
Nc1ccc(S(=O)(=O)O)c(N)c1	0.145% (inactive)	–
CCn1nc(C)c2c1C(=O)NCC(c1ccc(O)cc1)=N2	-0.0455% (inactive)	–
CCOC(=O)C(C)Oc1ccc(Oc2nc3ccc(Cl)cc3o2)cc1 (stereo not given)	0.533% (inactive)	–

SMILES	fluorescence, relative to Rose Bengal	outcome
NCC1CCCC(CN)C1 (stereo not given)	-0.51% (inactive)	–
CC(C)CCCCCCOC(=O)CCCCC(=O)OCCCCCCC(C)C	0.0695% (inactive)	–
CC(N)CN (stereo not given)	-0.0528% [at 95.7 µM] (inactive)	–
C[Si]1(C)O[Si](C)(C)O[Si](C)(C)O1	0.217% (inactive)	–
O=C(O)c1snc(Cl)c1Cl	-0.364% (inactive)	–
CCCCN(CCCC)C(=S)SSC(=S)N(CCCC)CCCC	0.175% (inactive)	–
C(=C\c1ccccc1)/CN1CCN(C(c2ccccc2)c2ccccc2)CC1	-0.246% [at 18.6 µM] (inactive)	–
CO[C@H]1O[C@H](CO)[C@@H](O)[C@H](O)[C@H]1O	0.175% (inactive)	–
C[C@]12CCC(=O)C=C1C=C[C@@H]1[C@@H]2CC[C@@]2(C)[C@H]1CC[C@@]21CCC(=O)O1	0.283% [at 46 µM] (inactive)	–
Fc1c(F)c(F)c(Br)c(F)c1F	-0.0387% (inactive)	–
CC(C)c1nnc2ccc(-c3ocnc3-c3cc(F)ccc3F)cn12	0.0688% (inactive)	–
CC1(C)C(=O)N(Br)C(=O)N1Cl	-0.499% (inactive)	–
CC(=O)Nc1ccccc1C	0.203% [at 95.7 µM] (inactive)	–
N#C/C(=C1/SC[C@@H](c2ccc(Cl)cc2Cl)S1)n1ccnc1	–	inactive
C=C(C)C(=O)OCCOC(=O)CC(C)=O	0.0386% (inactive)	–
CC1CC(O)CC(C)(C)C1 (stereo not given)	–	inactive
CC(=O)Oc1ccc(C(=C2CCCCC2)c2ccc(OC(C)=O)cc2)cc1	0.103% [at 46 µM] (inactive)	–
CCOc1cc(N)c(Cl)cc1C(=O)NCC1CN(Cc2ccc(F)cc2)CCO1 (stereo not given)	0.163% [at 46 µM] (inactive)	–
CCc1cccc(N(C)C(N)=Nc2cccc3ccccc23)c1	-0.365% [at 46 µM] (inactive)	–
CC(CCO)CCc1ccccc1 (stereo not given)	-0.615% (inactive)	–
